Consider seven compounds from PubChem BioAssay (Tox21).

Values without a mark were called inactive. Records with an inconclusive call do not appear. The source made the active and inactive calls. Unless noted, calls follow the shape of the dose curve; as a rule, active = well fitted curve in the direction sought with a large enough effect in the repeat runs; inconclusive = weak or mixed curves; inactive = no such curve, though single readings can be large; an effect the other way counts as inactive or inconclusive.

Test [1] is described as follows: qHTS assay to identify small molecule agonists of H2AX (AID 1224845; active = well fitted activation curve with a large enough effect in the signal ratio in the repeat runs, not every such curve was filed as active; the % refers to the signal ratio). The following applies: CHO-K1 phospho-H2AX Ser139 HTRF, 3 h; series mostly up to 154 µM. The method in brief: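 Wild-type CHO-K1 cells plated overnight, then exposed 3 hr at 37C to compounds at 15 concentrations (0.76% DMSO). Lysed, then HTRF anti-pH2AX(S139)-cryptate/anti-H2AX-d2 detection after 24 hr at room temperature; emissions 665 and 620 nm.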
On the technique in general: Quantitative high-throughput screening tests each substance at several concentrations.

The nature of test [2]: qHTS assay to identify small molecule agonists of the hypoxia (HIF-1) signaling pathway (AID 1224846; active = well fitted activation curve with a large enough effect in the signal ratio in the repeat runs, not every such curve was filed as active; the % refers to the signal ratio). Conditions: HRE-bla ME-180 cells, beta-lactamase ratio, 17 h; series mostly up to 76.8 µM. The gist of the method: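 Cell line: CellSensor HRE-bla ME-180; 2,000 cells/well; 0.5% dialyzed FBS; 5 h preincubation; DMSO compound pin transfer; 17 h, 37C, 5% CO2; CCF4-AM added; bla FRET signal scored for activation.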

Test [3] is described as follows: qHTS assay to identify small molecule agonists of H2AX - cell viability counter screen (AID 1224847; calls by dose curve; also: top concentration of the series differs between compounds; nearly all actives have a fitted effect of over 30% in size). The following applies: CHO-K1 viability, CellTiter-Glo luminescence, 3 h; series mostly up to 154 µM. The method in brief: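 Compounds tested at 15 concentrations were incubated 3 hr at 37C with wild-type CHO-K1 cells; cellular ATP-based luminescence (CellTiter-Glo) indicated viability.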

Test [4] in a line: qHTS RealTime-Glo MT Cell Viability Assay in HEK293 cells - 32 hour (AID 1224868). Also: top concentration of the series differs between compounds; nearly all actives have a fitted effect of over 50% in size. The following applies: RealTime-Glo luminescence; series mostly up to 76.8 µM. The gist of the method:
(§1)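 Tox21 10K qHTS, HEK293, 600 cells/well, RealTime-Glo reagent co-dispensed with cells; 5 h preincubation, compound by pintool, 37 C, luminescence at 0–40 h.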

The nature of test [5]: A CellTox Green Cytotoxicity Assay to monitor cytotoxicity in HEK293 cells - 0 hour (AID 1224869). Also: nearly all actives have a fitted effect of over 50% in size. Conditions: CellTox Green fluorescence; series mostly up to 76.8 µM. The method in brief: (§2)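 Nonlytic real-time cytotoxicity: HEK293 + CellTox Green reagent plated, 5 h preincubation, pintool compound addition (23 nL in DMSO), 37 C for 40 h, fluorescence measured at successive time points.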

Test [6] is described as follows: qHTS RealTime-Glo MT Cell Viability Assay in HepG2 cells - 40 hour (AID 1224870). Also: nearly all actives have a fitted effect of over 50% in size. Conditions: RealTime-Glo luminescence; series mostly up to 76.8 µM. The method in brief: (§3)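 HepG2 cells mixed with RealTime-Glo MT reagents (NanoLuc plus cell-permeant prosubstrate) were seeded at 600 cells/well, incubated 5 h at 37 C/5% CO2, then pinned with compounds in DMSO; nonlytic luminescence tracked viability during 40 h treatment.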

Test [7] in a line: A CellTox Green Cytotoxicity Assay to monitor cytotoxicity in HEK293 cells - 40 hour (AID 1224871). Also: nearly all actives have a fitted effect of over 45% in size. The following applies: CellTox Green fluorescence; series mostly up to 76.8 µM. The gist of the method: as §2
A short description of test [8]: qHTS RealTime-Glo MT Cell Viability Assay in HEK293 cells - 16 hour (AID 1224872). Also: top concentration of the series differs between compounds; nearly all actives have a fitted effect of over 50% in size. The following applies: RealTime-Glo luminescence; series mostly up to 76.8 µM. The gist of the method: as §1
A short description of test [9]: qHTS RealTime-Glo MT Cell Viability Assay in HEK293 cells - 40 hour (AID 1224874). Also: nearly all actives have a fitted effect of over 50% in size. The following applies: RealTime-Glo luminescence; max response: hits give low values. The method in brief: (§4)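 Cells were seeded together with NanoLuc luciferase and a prosubstrate that viable cells reduce to a luciferase substrate. After a 5 h incubation at 37 C/5% CO2, compounds were added and luminescence was measured repeatedly during 40 h of treatment.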

The nature of test [10]: A CellTox Green Cytotoxicity Assay to monitor cytotoxicity in HEK293 cells - 24 hour (AID 1224875). Also: nearly all actives have a fitted effect of over 45% in size. The following applies: CellTox Green fluorescence; series mostly up to 76.8 µM. The method in brief:
as §2

The nature of test [11]: A CellTox Green Cytotoxicity Assay to monitor cytotoxicity in HepG2 cells - 16 hour (AID 1224876). Also: nearly all actives have a fitted effect of over 45% in size. Conditions: CellTox Green fluorescence; series mostly up to 76.8 µM. The gist of the method:
(§5)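 Read-out is fluorescence of a cyanine dye excluded from live cells that stains DNA of dead HepG2 cells, with signal proportional to cytotoxicity. Plates were read at 0, 8, 16, 24, 32 and 40 h after compound addition.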

Test [12] in a line: qHTS RealTime-Glo MT Cell Viability Assay in HepG2 cells - 32 hour (AID 1224877). Also: nearly all actives have a fitted effect of over 55% in size. The following applies: RealTime-Glo luminescence; series mostly up to 76.8 µM. The method in brief:
(§6)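 Cells + NanoLuc/prosubstrate dispensed (600 cells/well) → 5 h at 37 C/5% CO2 → compounds in DMSO transferred → 40 h incubation at 37 C, luminescence read at 0, 8, 16, 24, 32, 40 h.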

Test [13] can be described thus: A CellTox Green Cytotoxicity Assay to monitor cytotoxicity in HepG2 cells - 24 hour (AID 1224878). Also: nearly all actives have a fitted effect of over 45% in size. The following applies: CellTox Green fluorescence; series mostly up to 76.8 µM. The gist of the method:
as §5

The nature of test [14]: A CellTox Green Cytotoxicity Assay to monitor cytotoxicity in HepG2 cells - 40 hour (AID 1224879). Also: nearly all actives have a fitted effect of over 40% in size. The following applies: CellTox Green fluorescence; series mostly up to 76.8 µM. The method in brief:
as §5

The nature of test [15]: qHTS RealTime-Glo MT Cell Viability Assay in HEK293 cells - 0 hour (AID 1224880). Also: nearly all actives have a fitted effect of over 45% in size. Also: potency is read from the fitted curve at half-maximal effect. The following applies: RealTime-Glo luminescence; series mostly up to 76.8 µM. The gist of the method: as §4
The nature of test [16]: A CellTox Green Cytotoxicity Assay to monitor cytotoxicity in HEK293 cells - 32 hour (AID 1224881). Also: nearly all actives have a fitted effect of over 40% in size. Conditions: CellTox Green fluorescence; series mostly up to 76.8 µM. The gist of the method: as §2
Test [17] in a line: qHTS RealTime-Glo MT Cell Viability Assay in HepG2 cells - 24 hour (AID 1224867). Also: nearly all actives have a fitted effect of over 50% in size. Conditions: RealTime-Glo luminescence; series mostly up to 76.8 µM. The method in brief: as §6
Test [18] is described as follows: qHTS RealTime-Glo MT Cell Viability Assay in HepG2 cells - 8 hour (AID 1224873). Also: nearly all actives have a fitted effect of over 55% in size. The following applies: RealTime-Glo luminescence; series mostly up to 76.8 µM. The gist of the method:
as §3
% is scaled to controls: 0 for no effect and ±100 for the full control effect.

With `CCOC(=S)SSC(=S)OCC`, the Potency entry in [1], in test [3], in test [4], in test [5], in test [6] and in [7] was “inactive” in each case. In addition, the Potency entry in test [8], in test [10], in test [11], in test [12], in test [13] and in test [14] was “inactive” in each case. For the same compound, the Potency entry in test [15] and in [16] was “inactive” in each case. Also, in [2], the result was inactive. In [9], the max response is 1.68%.
On to `CCN1CCC[C@H]1CNC(=O)c1c(OC)ccc(Br)c1OC`, for which the Potency result in test [1], in [3], in test [17], in test [4], in test [5] and in [6] was “inactive” in each case. In addition, the Potency entry in test [7], in test [8], in test [10], in test [11], in [12] and in test [13] was “inactive” in each case. Further, the Potency result in test [14], in test [15] and in test [16] was “inactive” each time. The result in test [2] was inactive. Also, the max response in [9] is 12.2%.
Turning to `C1CCC2OC2C1` (configuration not stated), the Potency entry in test [1], in [3], in [4], in [5], in test [6] and in [7] was “inactive” each time. Also, the Potency result in test [8], in [18], in [10], in test [11], in test [12] and in test [13] was “inactive” throughout. The Potency result in [14], in test [15] and in [16] was “inactive” in each case. In test [2], the result was inactive. Besides, the max response in test [9] is 4.85%.
Regarding `O=c1[nH]cnc2ccccc12`, the Potency entry in test [1], in test [3], in test [17], in test [4], in test [5] and in [6] was “inactive” throughout. Also, the Potency result in test [8], in test [18], in test [10], in [11], in test [12] and in test [13] was “inactive” in each case. The Potency entry in test [15] and in test [16] was “inactive” throughout. Also, the outcome in test [2] was inactive. In addition, the max response in test [9] was -7.9%.
Turning to `CC(C)(Oc1ccc(Cl)cc1)C(=O)OCCCOC(=O)C(C)(C)Oc1ccc(Cl)cc1`, the Potency entry in [1], in [3], in test [17], in test [4], in test [5] and in [6] was “inactive” throughout. In addition, the Potency entry in [18], in [10], in test [12], in [13], in [14] and in test [15] was “inactive” each time. Besides, in test [16], the Potency entry is “inactive”. Further, the outcome in test [2] was inactive. Besides, the max response in [9] was -17.7%.
For the compound `CC(=O)O[C@@H]1C(=O)O[C@@H]2[C@H]1OC(=O)[C@@H]2OC(C)=O`, the Potency entry in [1], in [3], in test [17], in [4], in [5] and in test [6] was “inactive” in each case. The Potency result in [7], in test [8], in test [18], in [10], in [12] and in test [13] was “inactive” each time. The Potency entry in [15] and in [16] was “inactive” in each case. In addition, in [2], the result was inactive. Further, in test [9], the max response is -24.6%.
As to `O=C(NS(=O)(=O)/C=C/c1cccs1)c1ccc(F)cc1Br`, the Potency entry in test [1], in [3], in test [17], in test [5], in test [6] and in test [7] was “inactive” throughout. Besides, the Potency result in [8], in test [10], in test [11], in test [12], in [13] and in [14] was “inactive” in each case. Moreover, the Potency result in test [16] was “inactive”. Besides, the result in test [2] was inactive. Moreover, the Potency in test [15] is 19.5 µM (active).
